Screening data (PubChem BioAssay)
Most compounds without a hit are left out; they make up all but 1.4% or so of the library.
A3A deaminase = inhibitors of human APOBEC3A DNA deaminase; P31941; inhibition, % at 20 µM; actives 0.41% (n = 330,000); recombinant A3A, FAM/TAMRA ssDNA deamination fluorescence;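 active = at least 40% inhibition at 20 µM here, with at most 30% in a related deaminase screen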
APOBEC3G inh = APOBEC3G (human) deaminase inhibition; Q9HC16; recombinant A3G, ssDNA deamination FAM/TAMRA fluorescence; inhibition, % at 20 µM; actives 0.28% (n = 330,000); AID 493012;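 active = inhibition of at least 40% at 20 µM, with no more than 30% in the related APOBEC3A deaminase screen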
HDAC3 inh = human HDAC3 inhibition | actives 0.15% (n = 320,000) | AID 2718 | recombinant HDAC3, fluorogenic peptide/trypsin coupled, fluorescence | O15379 | inhibition, % at 8.3 µM; in the data active = inhibition above about 26%, passing the limit was not always enough
LANA-H2A inh = blocks KSHV LANA binding to histone H2A/H2B. inhibition, % (test concentration not listed). cell-free LANA-H2A/H2B peptide, fluorescence polarization. Q9QR71. actives 0.6% (n = 320,000); in the data active = inhibition mostly above about 10%, no sharp cut-off; inactive = mostly below about 6.7%
Target sequence (Q9QR71 whole entry, looked up): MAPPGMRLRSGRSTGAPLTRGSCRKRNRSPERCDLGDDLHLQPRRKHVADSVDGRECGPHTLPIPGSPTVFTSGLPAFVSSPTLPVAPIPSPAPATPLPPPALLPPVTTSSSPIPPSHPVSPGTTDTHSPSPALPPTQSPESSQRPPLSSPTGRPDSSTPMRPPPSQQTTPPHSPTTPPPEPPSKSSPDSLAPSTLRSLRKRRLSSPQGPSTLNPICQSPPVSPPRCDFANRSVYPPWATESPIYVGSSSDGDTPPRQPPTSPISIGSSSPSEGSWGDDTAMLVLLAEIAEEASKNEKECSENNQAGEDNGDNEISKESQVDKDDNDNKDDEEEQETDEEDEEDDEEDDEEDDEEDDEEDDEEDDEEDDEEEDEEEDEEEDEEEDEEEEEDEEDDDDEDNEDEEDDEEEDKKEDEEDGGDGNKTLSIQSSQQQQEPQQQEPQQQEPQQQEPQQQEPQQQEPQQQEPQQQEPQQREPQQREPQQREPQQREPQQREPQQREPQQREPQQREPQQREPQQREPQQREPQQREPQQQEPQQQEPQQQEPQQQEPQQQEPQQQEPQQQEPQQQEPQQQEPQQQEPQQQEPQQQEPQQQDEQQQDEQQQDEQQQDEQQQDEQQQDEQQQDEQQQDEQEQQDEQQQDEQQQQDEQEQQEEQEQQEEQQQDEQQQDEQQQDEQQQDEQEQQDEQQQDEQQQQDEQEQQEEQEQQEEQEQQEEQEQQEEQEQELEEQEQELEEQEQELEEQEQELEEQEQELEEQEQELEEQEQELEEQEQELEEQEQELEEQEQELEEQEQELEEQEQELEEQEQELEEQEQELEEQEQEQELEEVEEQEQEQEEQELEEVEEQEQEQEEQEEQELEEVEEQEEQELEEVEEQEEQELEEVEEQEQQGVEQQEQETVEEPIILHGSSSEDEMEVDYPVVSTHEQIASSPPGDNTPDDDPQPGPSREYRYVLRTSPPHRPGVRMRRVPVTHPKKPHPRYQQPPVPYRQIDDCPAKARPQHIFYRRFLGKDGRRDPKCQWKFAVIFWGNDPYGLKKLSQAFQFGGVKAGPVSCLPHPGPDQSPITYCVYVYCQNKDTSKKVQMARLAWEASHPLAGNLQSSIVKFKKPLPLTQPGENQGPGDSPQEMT
APOBEC3G confirm = confirmation of human APOBEC3G DNA deaminase inhibitors | shares compounds with APOBEC3G inh | inhibition, % at 20 µM | AID 493152 | actives 72% (n = 890) | recombinant A3G ssDNA deaminase, UDG/FAM-TAMRA fluorescence;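 active = inhibition reaching a set limit in any replicate at 20 µM, the limit being 80% of the first screen's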
UDG ctr A3G = inhibits E. coli UDG, flagging false APOBEC3G inhibitors | UDG counterscreen, FAM/TAMRA oligo fluorescence | 710 tested, under 10 active | inhibition, % at 20 µM | shares compounds with APOBEC3G inh;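 active = compounds giving 40% or more inhibition at 20 µM in any one of the three replicates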;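 note: inhibitors lower the FAM signal released by uracil excision and alkaline cleavage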
Numbers stand for hits; n = inactive; u = inconclusive; x = no result given.

SMILES	A3A deaminase	APOBEC3G inh	HDAC3 inh	LANA-H2A inh	APOBEC3G confirm	UDG ctr A3G
COc1cccc2cc(-c3n[nH]c(=S)n3C)oc12	n	54.2	n	n	80.3	n
S=c1[nH]c(-c2ccccc2)cn1/N=C/c1ccncc1	n	55.6	n	n	71.0	n
Cc1cn([C@@H](CCCCNC(=O)OC(C)(C)C)C(=O)NCCCCCCCCCCC(=O)N2CCN(C(=O)OC(C)(C)C)CC2)nn1	n	n	n	n	x	x
COc1ccc(Cc2n[nH]c(=S)n2N)cc1OC	n	60.9	n	n	57.9	n
CCCCCCNC(=O)N[C@H](C(=O)NCCC[C@H]1CN2C(=NC[C@H]2C)N1CCC(c1ccccc1)c1ccccc1)C(C)O (stereo not given in full)	n	78	n	n	73	x
c1ccc2oc(CCc3nc4ccccc4o3)nc2c1	n	n	n	n	x	x
COc1ccc(CCC(=O)Nc2cc(S(=O)(=O)N3CCOCC3)ccc2OC(C)C)cc1	n	n	n	n	x	x
Cc1ccc(SSc2cc(C)ccc2N)c(N)c1	n	79.5	n	n	86.2	x
CC(C)(C)c1ccc(C(=O)NCc2nnc(SCC(=O)NCC3CCCO3)o2)cc1 (stereo not given)	n	n	n	n	x	x
Cc1ccc(NC2Sc3ccccc3NC2=O)cc1 (stereo not given)	n	51.5	u	n	n	n
CC1(C)Cc2c(sc3ncn4c(=S)[nH]nc4c23)CO1	n	42	n	n	74	n
C=C(C)C(=O)Nc1ccc2c(c1)OCCOCCOCCO2	n	78	n	n	86	x
O=C1CCCC(=O)N1c1ccc(F)cc1	n	n	n	n	x	x
Cc1cc(OCC(=O)NCCN2CCOCC2)cc(C)c1Cl	n	79.5	n	n	n	n
Nn1c(Cc2ccc(Br)cc2)n[nH]c1=S	n	50.6	n	n	80.4	n
C=CCn1c(OCc2ccccc2)n[nH]c1=S	n	41	n	n	67	n
C=C(C)C(=O)Nc1cccc(C2=NOC3(C2)C[C@@H](C(N)=O)N(C(=O)CCCCC)C3)c1 (stereo not given in full)	n	86	n	n	94	n
CCCCCc1ccc(-c2ccc(/C=C/C(=O)O)cc2)nc1	n	88.8	n	n	n	x
CCCCCCN(C(=O)CCCN1C(=O)NC(c2ccc([N+](=O)[O-])cc2)C(C(=O)OCc2ccccc2)=C1C)C(C)C(=O)NCCCC (stereo not given)	n	n	x	x	x	x
CCOc1ccc(CNC(=O)CN2C(=O)CSc3ccc(S(=O)(=O)N4CCOCC4)cc32)cc1OC	n	n	n	n	x	x
Cc1ccc(NC(=S)c2ccc3ccccc3n2)c(C)c1	n	46	n	n	22	n
COc1ccc(C(NC(=O)CN2C(=O)NC3(CCc4ccccc43)C2=O)c2ccc(OC)cc2)cc1 (stereo not given)	n	n	x	x	x	x
C[C@H](CO)N1C[C@H](C)[C@@H](CN(C)C(=O)Nc2ccc(C(F)(F)F)cc2)Oc2c(NC(=O)Nc3ccc(C(F)(F)F)cc3)cccc2C1=O	n	n	u	n	x	x
CCOC(=O)c1c(CSc2nc(C)cc(C)c2C#N)n(C)c2cc(Br)c(OC(C)=O)cc12	n	n	n	n	x	x
C=C(C)Cn1c(-c2cccc([N+](=O)[O-])c2)n[nH]c1=S	n	44	n	n	75	n
SMILES	A3A deaminase	APOBEC3G inh	HDAC3 inh	LANA-H2A inh	APOBEC3G confirm	UDG ctr A3G
COCCn1c(SCC(=O)N2CCCc3ccccc32)nc2c(c1=O)SC(C)C2 (stereo not given)	n	81.7	n	n	n	n
CC1CCCC(NC(=O)CSc2nnc(-c3cccnc3)n2N)C1C (stereo not given)	n	n	n	n	x	x
O=C(O)c1ccccc1NS(=O)(=O)c1cccc(-n2sc3ccccc3c2=O)c1	n	78.1	53.6	n	87.2	n
S=c1[nH]nc(C2COc3ccccc3O2)o1 (stereo not given)	n	n	n	n	x	x
O=C1NC(Cc2ccccc2)c2nc3ccc(F)cc3c(=O)n2-c2cc(Cl)ccc21 (stereo not given)	n	n	n	n	x	x
C/C(Cl)=C/Cn1c(SCC(C)C)nc2c1c(=O)[nH]c(=O)n2C	n	n	n	n	x	x
COc1ccc(N2C(=O)N(Cc3ccc(C)cc3)c3ccccc3S2(=O)=O)cc1	n	47	n	n	n	x
C=CCn1c(-c2cccc(S(=O)(=O)N(CC)CC)c2)n[nH]c1=S	n	47	n	n	79	n
COc1ccccc1-c1n[nH]c(=S)n1-c1ccccc1	n	40.2	n	n	68.6	n
Cc1ccc(-c2n[nH]c(=S)n2C)cc1Cl	n	50	n	n	61	n
CCc1ccc(N(CC(=O)NC2CCCCC2)C(=O)CNC(=O)c2ccco2)cc1	n	n	n	n	x	x
COc1ccc(OC)c(Nc2ncnc3sccc23)c1	n	n	x	n	x	x
CCC(C)(C)n1nnnc1C(c1ccc2ncccc2c1)N1CCN(c2ccc(O)cc2)CC1 (stereo not given)	n	41.0	n	n	n	x
C=C(C)C(=O)Nc1cccc(C2=NOC3(C2)C[C@@H](C(N)=O)N(C(=O)c2ccc(OC)cc2)C3)c1 (stereo not given in full)	n	81	n	n	100	x
COc1cc(C(=O)NC2CC(C)(C)CC(C)(C)C2)ccc1OC1CCN(C(C)=O)CC1	n	n	n	n	x	x
Nc1nc(NCCO)nc(N2CCCCCC2)c1[N+](=O)[O-]	n	n	n	n	x	x
O=C(Nc1nnc(COc2ccc(Cl)cc2)s1)c1ccco1	n	71.0	n	n	43.3	n
CC1O[C@@H](O[C@H](C)CC[C@@H](C)O)C(O)C[C@H]1O (stereo not given in full)	n	n	n	n	x	x
COc1ccc2c(c1)sc(=NC(=O)CS(=O)(=O)c1ccc(F)cc1)n2C	n	n	n	n	x	x
Cc1ccc(CN2CC(C(=O)N(C)CC(=O)Nc3cccc(F)c3)CC2=O)cc1 (stereo not given)	n	n	n	n	x	x
O=C(NC1CCCCCC1)c1ccc[nH]c1=S	n	54.7	n	n	65.6	n
COc1cnc(NS(=O)(=O)c2ccc(N)cc2)nc1	n	50.4	n	n	19.6	n
CCOC(=O)c1ccc(OCCOc2ccccc2C)cc1	n	n	n	n	x	x
O=[N+]([O-])c1ccccc1/C=N/n1c(-c2ccccc2)n[nH]c1=S	n	51.3	n	n	80.6	n
CCOC(=O)c1ccc(S(=O)(=O)Nc2cc(C(C)(C)C)no2)cc1	n	n	n	n	x	x
CCOC(=O)c1c(NC(=O)CCCC(=O)O)sc2c1CCC2	n	n	n	n	x	x
Cn1c(=O)c(=O)n(C)c2cc(S(=O)(=O)N3CCCCCC3)ccc21	n	n	n	n	x	x
Cc1ccc(Oc2ccc(/C=N/O)cn2)cc1	n	61.2	n	n	n	n
